Measurements taken from PubChem BioAssay (NCATS).
Results filed as inconclusive are left out. Activity calls are given as the source filed them. Calls follow the shape of the dose curve; as a rule, active = well fitted cell-killing curve with a large enough effect; inconclusive = small, poorly fitted or top-dose-only effect, or effect the other way; inactive = flat fitted curve, though single readings scatter. Where a SMILES comes first, the peptide text is derived from it. Bridges are numbered along the chain shown (N, C = ends). [ ]: non-standard residue; d: D form. The star is where a group is joined. X1 = CCC(C)C(N)C1=NC(C(=O)*)CS1; dOrn = NCCC[C@@H](N)C(=O)O

Columns and labels:
Assay in all cases: Primary qHTS to identify gynecologic anti-cancer compounds using libraries of approved drugs and bioactive compounds (AID 1345084); also: nearly all actives have a fitted effect of over 55% in size
C33A = details: Gynecologic cancer cell panel viability, ATPlite luminescence, 48 h; series mostly up to 57.5 µM
Method in brief: (§1)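 In this quantitative HTS, cell killing is estimated from loss of ATP-dependent luciferase light. Cells see five compound concentrations over a 48 h exposure.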

CAOV3 = details: Gynecologic cancer cell panel viability, ATPlite luminescence, 48 h; series mostly up to 57.5 µM
Method in brief: as §1

CASKI = details: Gynecologic cancer cell panel viability, ATPlite luminescence, 48 h; series mostly up to 57.5 µM
Method in brief: as §1

Es-2 = details: Gynecologic cancer cell panel viability, ATPlite luminescence, 48 h; series mostly up to 57.5 µM
Method in brief: as §1

HeLa = details: Gynecologic cancer cell panel viability, ATPlite luminescence, 48 h; series mostly up to 57.5 µM
Method in brief: as §1

Hek293T = details: Gynecologic cancer cell panel viability, ATPlite luminescence, 48 h, control line for the selectivity index; series mostly up to 57.5 µM
Method in brief: as §1
% is scaled to controls: 0 for no effect and ±100 for the full control effect.

CC(=O)Oc1cc2c(s1)CCN([C@H](C(=O)C1CC1)c1ccccc1F)C2
inactive: Potency (C33A) | Potency (CAOV3) | Potency (CASKI) | Potency (Es-2) | Potency (HeLa) | Potency (Hek293T)

COc1c(C(CC(C)C)OC(C)=O)ccc(Oc2c(O)cc(C)cc2/C=C/C(C)=O)c1C(=O)O (configuration not stated)
inactive: Potency (C33A) | Potency (CAOV3) | Potency (CASKI) | Potency (Es-2) | Potency (HeLa) | Potency (Hek293T)

NC(=O)[C@H]1CCCCc2c1[nH]c1ccc(Cl)cc21
inactive: Potency (C33A) | Potency (CAOV3) | Potency (CASKI) | Potency (Es-2) | Potency (HeLa) | Potency (Hek293T)

CC1=C2C=C(CO)C(CO)CCC2(C)CCC1=O (configuration not stated)
inactive: Potency (C33A) | Potency (CAOV3) | Potency (CASKI) | Potency (Es-2) | Potency (HeLa) | Potency (Hek293T)

O=C(/C=C/c1ccc(O)cc1)O[C@H]1[C@@H]2C=CO[C@@H](O[C@@H]3O[C@H](CO)[C@@H](O)[C@H](O)[C@H]3O)[C@@H]2[C@@]2(CO)O[C@@H]12
inactive: Potency (C33A) | Potency (CAOV3) | Potency (CASKI) | Potency (Es-2) | Potency (HeLa) | Potency (Hek293T)

COC1=CC(=O)O[C@@H](CCc2ccccc2)[C@@H]1O
inactive: Potency (C33A) | Potency (CAOV3) | Potency (CASKI) | Potency (Es-2) | Potency (HeLa) | Potency (Hek293T)

CCOc1ccc(C(Nc2ccccn2)c2ccc3ccc(C)nc3c2O)cc1C (configuration not stated)
inactive: Potency (C33A) | Potency (CAOV3) | Potency (CASKI) | Potency (Es-2) | Potency (HeLa) | Potency (Hek293T)

CC(=O)N[C@H]1CCN(c2ccc(C3=NOC(CN[S+](=O)([O-])C(C)C)C3)cc2F)C1 (some centres not stated)
inactive: Potency (C33A) | Potency (CAOV3) | Potency (CASKI) | Potency (Es-2) | Potency (HeLa) | Potency (Hek293T)

CN1C(=O)c2ccccc2-n2c(nc3ccccc3c2=O)/C1=C/c1ccccc1
inactive: Potency (C33A) | Potency (CAOV3) | Potency (CASKI) | Potency (Es-2) | Potency (HeLa) | Potency (Hek293T)

CC1(C)CC[C@]2(C(=O)O)CC[C@]3(C)C(=CCC4[C@@]5(C)CC[C@H](O[C@@H]6O[C@H](C(=O)O)[C@@H](O)[C@H](O)[C@H]6O)C(C)(CO)C5CC[C@]43C)C2C1 (some centres not stated)
inactive: Potency (C33A) | Potency (CAOV3) | Potency (CASKI) | Potency (Es-2) | Potency (HeLa) | Potency (Hek293T)

CCN[C@@H]1C[C@H](N)[C@@H](O[C@H]2OC(CN)=CC[C@H]2N)[C@H](O)[C@H]1O[C@H]1OC[C@](C)(O)[C@H](NC)[C@H]1O
inactive: Potency (C33A) | Potency (CAOV3) | Potency (CASKI) | Potency (Es-2) | Potency (HeLa) | Potency (Hek293T)

COC(=O)[C@]12C(=O)C(C)=C(O)[C@@]1(C)C(C)=CC1[C@@]34CC[C@@H](OC(C)=O)C(C)(C)C3[C@H](C[C@]12C)OC4=O (some centres not stated)
inactive: Potency (C33A) | Potency (CAOV3) | Potency (CASKI) | Potency (Es-2) | Potency (HeLa) | Potency (Hek293T)

CC(=O)OC[C@]12[C@H](OC(C)=O)C(=O)[C@@H]3[C@@H](OC(C)=O)[C@@]14O[C@@]3(C)COC(=O)c1cccnc1[C@@H](C)[C@H](C)C(=O)O[C@@H]([C@H](OC(C)=O)[C@@H]2OC(C)=O)[C@]4(C)O
inactive: Potency (C33A) | Potency (CAOV3) | Potency (CASKI) | Potency (Es-2) | Potency (HeLa) | Potency (Hek293T)

COc1cc(C2Oc3c(O)cc(CCCO)cc3C2CO)ccc1O[C@H]1O[C@H](C)[C@@H](O)[C@H](O)[C@@H]1O (some centres not stated)
inactive: Potency (C33A) | Potency (CAOV3) | Potency (CASKI) | Potency (Es-2) | Potency (HeLa) | Potency (Hek293T)

COC(=O)C[C@@H]1C(C(=O)O)=CO[C@@H](O[C@@H]2O[C@H](CO)[C@@H](O)[C@H](O)[C@H]2O)/C1=C\COC(=O)/C=C\c1ccccc1
inactive: Potency (C33A) | Potency (CAOV3) | Potency (CASKI) | Potency (Es-2) | Potency (HeLa) | Potency (Hek293T)

CC1(CO)CC[C@]2(C(=O)O[C@@H]3O[C@H](CO)[C@@H](O)[C@H](O)[C@H]3O)CC[C@]3(C)C(=CCC4[C@@]5(C)C[C@H](O)[C@H](O[C@@H]6OC[C@@H](O)[C@H](O)[C@H]6O)[C@@](C)(CO)C5CC[C@]43C)C2C1 (some centres not stated)
inactive: activity change, negative = cytotoxicity (C33A) 5.37% [at 11.6 µM] | activity change, negative = cytotoxicity (CAOV3) -5.98% [at 11.6 µM] | activity change, negative = cytotoxicity (CASKI) 3.16% [at 11.6 µM] | activity change, negative = cytotoxicity (Es-2) -0.538% [at 11.6 µM] | activity change, negative = cytotoxicity (HeLa) 1.08% [at 11.6 µM] | activity change, negative = cytotoxicity (Hek293T) 6.32% [at 11.6 µM]

CO[C@@H]1COCC[C@@H]1N[C@@H]1CC[C@@](C(=O)N2CCc3ncc(C(F)(F)F)cc3C2)(C(C)C)C1
inactive: Potency (C33A) | Potency (CAOV3) | Potency (CASKI) | Potency (Es-2) | Potency (HeLa) | Potency (Hek293T)

CNc1nc(Nc2cnn([C@H]3CCN(C4COC4)C[C@@H]3F)c2Cl)ncc1C(F)(F)F
inactive: Potency (C33A) | Potency (CAOV3) | Potency (CASKI) | Potency (Es-2) | Potency (HeLa) | Potency (Hek293T)

CCOC(=O)[C@H]1O[C@@H]1C(=O)N[C@@H](CC(C)C)C(=O)NCCC(C)C
inactive: Potency (C33A) | Potency (CAOV3) | Potency (CASKI) | Potency (Es-2) | Potency (HeLa) | Potency (Hek293T)

CC(=O)C1CCC2(C)C3=C(CCC12C)C1(C)CCC(=O)C(C)(C)C1CC3 (configuration not stated)
inactive: Potency (C33A) | Potency (CAOV3) | Potency (CASKI) | Potency (Es-2) | Potency (HeLa) | Potency (Hek293T)

COc1cc(/C=C/C(=O)OC2CC(OC(C)=O)C(OC(C)=O)C3C2CCC2C(=O)OC(c4ccoc4)CC23C)ccc1O[C@@H]1O[C@H](CO)[C@@H](O)[C@H](O)[C@H]1O (some centres not stated)
inactive: Potency (C33A) | Potency (CAOV3) | Potency (CASKI) | Potency (Es-2) | Potency (HeLa) | Potency (Hek293T)

CCC(C)C(N)C1=NC(C(=O)N[C@@H](CC(C)C)C(=O)N[C@H](CCC(=O)O)C(=O)N[C@H](C(=O)N[C@H]2CCCCNC(=O)[C@H](CC(N)=O)NC(=O)[C@@H](CC(=O)O)NC(=O)[C@H](Cc3cnc[nH]3)NC(=O)[C@@H](Cc3ccccc3)NC(=O)[C@H]([C@@H](C)CC)NC(=O)[C@@H](CCCN)NC2=O)[C@@H](C)CC)CS1 (some centres not stated) (X1-L[dE]IK[dOrn]I[dF]H[dD]N; lactam 4-C)
inactive: Potency (C33A) | Potency (CAOV3) | Potency (CASKI) | Potency (Es-2) | Potency (HeLa) | Potency (Hek293T)
